Reference: the supplement of paper PMC6555819

These sequences were tested on PXR homodimer (NR concentration 270 nM) (assay: PBM binding z-score (relative to random genomic background probes); higher = stronger binding; sequences stand for … in GC…GCGATTGACAGCGTAGAATGAAGG).
Method in brief: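 Each nuclear receptor dimer, without ligand, was incubated for 1 h on custom Agilent 4×180K protein-binding microarrays. Binding was detected with antibodies against each partner (one per run), and scanned fluorescence was regression-normalized. The binding z-scores are referenced to random human genomic background probes.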
In the case of CATACAGGTTCAGCTAGGCCAGAGTAGGGACGGC, the PBM binding z-score is reported as 0.121. TCGAGTAGGTTAGTCGGTGCATTCAGCCAACATA gave a PBM binding z-score of -0.142. CAACCTAGGTCACAGAGGTCAAAGTCCGTGCGTA showed a PBM binding z-score of 12.5. In the case of ATACCAAGGTGATGGTGAGGTCGTTGATACTAAC, the PBM binding z-score is reported as 1.55. In the case of ATCTCTAGGTAACCAACTTCAGTGAATGCCGAAC, the PBM binding z-score is reported as 0.34. CGGCAAAGTTCAAGGTAACGTAACAGAAAGCAGC was tested, and the PBM binding z-score was 2.11. CCTGCTTGGTCAATGGTCAGCTAAAGCAGCTCGC showed a PBM binding z-score of -0.881. Sequence CGTCCAAGGTCAGAGAGATCAGTGAATGCCGAGT has a PBM binding z-score of 0.829. With ACAGGCAGGTGAGTGAAGGTAACTCAGCTGGACG the PBM binding z-score was -0.354. TCTAGCGGGCCAGAGGGTCACTCAAGAGGTACGG gave a PBM binding z-score of -0.599. TCTATTAGCTGAAGGGCAACCGACGAGTCCGTTT gave a PBM binding z-score of 0.237. TCTTGTAGATCAATAGACGTTAAGAAAGTGCGCT was tested, and the PBM binding z-score was -0.0185. In the case of CCTACTGGGCCACAAAAGGTCATTGATTCAGTGA, the PBM binding z-score is reported as 1.16. TAGCCTAGGGCAGATCGGGCCAGTATACGCTATA was tested, and the PBM binding z-score was -0.7. In the case of CCTTACGGGTCAAGGTTACAGCACGGGTGGTACG, the PBM binding z-score is reported as -0.0469. Sequence CTTACTGGGCCAAAAAGGTCATTGATGCCGATAA has a PBM binding z-score of 4.11. Sequence CATACAAGGTCAGCTAGGCCAGAGTAGGGACGGC has a PBM binding z-score of 0.612. Work on CCGGCTGGGGCAAGGTTACCATAACGCACAGCCA yielded a PBM binding z-score of -0.654. For GCAGACAGGTGAAGCGCAGGTAACTCAGGGTGGC, the PBM binding z-score was -0.646. AGTCAAAGTTCACTAGGTAAAGTAAGATTCAGCT showed a PBM binding z-score of 2.63. Work on CGTCCAAGGTCAAGGTCAGGGAAAGAGACTCGAA yielded a PBM binding z-score of 1.82. CAAACTAGGTCACCGGAATGTCAAAGTCCGCATG was tested, and the PBM binding z-score was -0.000286. With TGAATGAGGTTAAAGATAAGGGAACGTGGCGTCG the PBM binding z-score was 0.106. With ATCGAAAGGTCGTCAGGTGAGTATACAGAAAGGC the PBM binding z-score was 0.936. Sequence TCTATTAGTTGAAGGGCATCCGACGAGTCCGTTT has a PBM binding z-score of 1.03. For CGTAAAAGTTCAAGGTAACGTAACAGAAAGCAGC, the PBM binding z-score was 1.82. Sequence TCAGAGAGGTGAAGGTAACTCAGGTACGCAGTCG has a PBM binding z-score of -0.409. ATCTCTAGGTAAAGTGCAGTGAAAGATCGATAGA was tested, and the PBM binding z-score was 0.194. Sequence ATCTCTAGGTAAAAGGTCAGTGAATCCCGAGGAT has a PBM binding z-score of 0.63. With TGAATGAGGTTATAGGATCAGGGAACGTTGCAAA the PBM binding z-score was 0.148. TGAATGAGGTTAGAGATCAGGGAACGTGGCGTCG showed a PBM binding z-score of -0.359. Work on CGTCCATGGTCAGAGAGGTCAGTGAATGCCGAGT yielded a PBM binding z-score of 1.73. TCTGCTAGTTCAACGATGGTCAGCTAATCTGCTA showed a PBM binding z-score of -0.0476. GATACAGGATCAAGGCCAGAGTACGCGTATTGAT was tested, and the PBM binding z-score was -0.0263. Work on CATACTGGGCCATTCAGAGGTCATTGATCATATG yielded a PBM binding z-score of 2.58. Work on ATCTCTAGGTAAACTTCAGTGAAAGATCGATAGA yielded a PBM binding z-score of 0.42. With TCGAGTAGGTTAGTCGGGGAATTCAGCCAACATA the PBM binding z-score was -0.47. Work on CTACCAAGTTGAACAAGGTCGTTGATTACTATTC yielded a PBM binding z-score of 4.18. Sequence GCTGCTAGGTCAGGTTGGACAGCTAACGGGTACG has a PBM binding z-score of -0.273. Work on AATACAGGGTCACCGTAGGCCAGAGTACGCACAG yielded a PBM binding z-score of 0.366.
